Test results: PubChem BioAssay AID1159580 (chemical genetic matrix, 2015)
Out of some 5,500 compounds screened, about 2,000 (36%) were called active. About 18% were inconclusive and are not listed. No stated cut-off is given here; in the data, active means normalized growth mostly below about 0.91 (no sharp cut-off); inconclusive means no clear call, values can overlap the other calls; inactive means mostly above about 0.92. This is one part of the list.

Assay: chemical genetic growth profiling, strain panel (AID 1159580);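 further: tested at 20 µM; growth read once vehicle control cultures reached saturation at 30 °C; 1 = growth at the plate median or of vehicle wells; lower values mean less growth of the strain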
Settings: S. cerevisiae deletion strains, growth OD

Measured: normalized growth

C[C@@H]1O[C@H](C[N+](C)(C)C)C[C@H]1O
inactive: locus YAL013W, strain DEP1, active compounds read low 1.01 | locus YAL040C, strain CLN3, active compounds read low 1 | locus YCL061C, strain MRC1 (second series), active compounds read low 1.01 | locus YDR363W, strain ESC2, active compounds read low 0.993 | locus YER002W, strain NOP16, active compounds read low 1.02 | locus YMR263W, strain SAP30, active compounds read low 1.01 | locus YNL128W, strain TEP1, active compounds read low 1 | locus YNL153C, strain GIM3, active compounds read low 1.02 | locus YNL175C, strain NOP13, active compounds read low 1.01 | locus YNL197C, strain WHI3, active compounds read low 1.01 | locus YNL224C, strain SQS1, active compounds read low 1.01 | locus YOR083W, strain WHI5 (second series), active compounds read low 1.01 | locus YPL241C, strain CIN2, active compounds read low 1.01

CC(C)CCCC1(C)C=Cc2c(O)c3c(c(CCC(C)C)c2O1)OC12C(CC4CC1C(C)(C)OC2(CCC(C)C(=O)O)C4O)C3=O (stereo not drawn)
active: locus YDR137W, strain rgp1, active compounds read low 0.815
inactive: locus YAL021C, strain ccr4, active compounds read low 1 | locus YAL026C, strain drs2, active compounds read low 0.991 | locus YAL030W, strain snc1, active compounds read low 1 | locus YBL061C, strain skt5, active compounds read low 0.996 | locus YBR009C, strain hhf1, active compounds read low 0.992 | locus YBR023C, strain chs3, active compounds read low 0.998 | locus YBR171W, strain sec66, active compounds read low 0.991 | locus YBR231C, strain swc5, active compounds read low 0.997 | locus YBR279W, strain paf1, active compounds read low 0.994 | locus YCL011C, strain gbp2, active compounds read low 0.994 | locus YCL016C, strain dcc1, active compounds read low 0.989 | locus YCL061C, strain MRC1, active compounds read low 0.986 | locus YCL069W, strain vba3, active compounds read low 0.998 | locus YCR088W, strain abp1, active compounds read low 0.997 | locus YDL005C, strain med2, active compounds read low 0.985 | locus YDL040C, strain nat1, active compounds read low 0.995 | locus YDR001C, strain nth1, active compounds read low 0.998 | locus YDR069C, strain doa4, active compounds read low 0.988 | locus YDR159W, strain sac3, active compounds read low 0.991 | locus YDR195W, strain ref2 1.01 | locus YDR297W, strain sur2, active compounds read low 0.998 | locus YDR334W, strain swr1, active compounds read low 0.975 | locus YDR335W, strain msn5, active compounds read low 0.995 | locus YDR392W, strain spt3, active compounds read low 0.925 | locus YEL003W, strain gim4, active compounds read low 0.982 | locus YEL037C, strain rad23, active compounds read low 1.03 | locus YEL061C, strain CIN8 (second series), active compounds read low 0.996 | locus YER015W, strain faa2, active compounds read low 1 | locus YER016W, strain bim1, active compounds read low 0.99 | locus YER111C, strain swi4, active compounds read low 1.02 | locus YER155C, strain BEM2 (second series), active compounds read low 1.01 | locus YFR010W, strain ubp6, active compounds read low 0.986 | locus YGL167C, strain pmr1, active compounds read low 0.988 | locus YGL173C, strain kem1, active compounds read low 0.991 | locus YGL227W, strain vid30, active compounds read low 1.01 | locus YGL240W, strain doc1, active compounds read low 0.979 | locus YGL253W, strain hxk2, active compounds read low 1 | locus YHR013C, strain ard1, active compounds read low 1.02 | locus YHR027C, strain rpn1, active compounds read low 1 | locus YHR030C, strain SLT2, active compounds read low 0.966 | locus YHR079C, strain IRE1, active compounds read low 0.971 | locus YHR142W, strain chs7, active compounds read low 1.01 | locus YJL092W, strain hpr5, active compounds read low 0.988 | locus YJL095W, strain BCK1 (second series), active compounds read low 1 | locus YJL095W, strain BCK1, active compounds read low 0.987 | locus YJL115W, strain asf1, active compounds read low 0.996 | locus YJL129C, strain trk1, active compounds read low 0.958 | locus YJL154C, strain vps35, active compounds read low 0.994 | locus YJL164C, strain tpk1, active compounds read low 0.982 | locus YJL166W, strain qcr8, active compounds read low 0.996 | locus YJL187C, strain SWE1, active compounds read low 0.997 | locus YJR066W, strain TOR1, active compounds read low 0.919 | locus YKL160W, strain elf1, active compounds read low 1 | locus YKR026C, strain gcn3, active compounds read low 1 | locus YKR091W, strain srl3, active compounds read low 0.998 | locus YLL001W, strain dnm1, active compounds read low 1 | locus YLL026W, active compounds read low 0.997 | locus YLL041C, strain sdh2, active compounds read low 0.995 | locus YLR027C, strain aat2, active compounds read low 0.999 | locus YLR113W, strain HOG1, active compounds read low 0.941 | locus YLR221C, strain rsa3, active compounds read low 0.989 | locus YLR258W, strain gsy2, active compounds read low 0.998 | locus YLR262C, strain YPT6 (second series), active compounds read low 0.919 | locus YLR320W, strain mms22, active compounds read low 0.99 | locus YLR342W, strain FKS1, active compounds read low 1 | locus YLR357W, strain rsc2, active compounds read low 1.04 | locus YLR370C, strain arc18, active compounds read low 0.999 | locus YLR384C, strain iki3, active compounds read low 0.992 | locus YML120C, strain ndi1, active compounds read low 0.997 | locus YMR058W, strain fet3, active compounds read low 0.986 | locus YMR125W, strain sto1, active compounds read low 0.991 | locus YMR129W, active compounds read low 0.993 | locus YMR205C, strain PFK2, active compounds read low 0.955 | locus YMR231W, strain pep5, active compounds read low 0.986 | locus YNL071W, strain lat1, active compounds read low 0.969 | locus YNL183C, strain NPR1, active compounds read low 0.92 | locus YNL209W, strain ssb2, active compounds read low 0.99 | locus YNL248C, strain rpa49, active compounds read low 1.01 | locus YNL322C, strain KRE1 (second series), active compounds read low 1.01 | locus YNR049C, strain mso1, active compounds read low 1.01 | locus YOR001W, strain rrp6, active compounds read low 0.983 | locus YOR070C, strain gyp1, active compounds read low 0.995 | locus YOR080W, strain dia2, active compounds read low 1 | locus YOR083W, strain WHI5, active compounds read low 0.99 | locus YOR106W, strain vam3, active compounds read low 0.996 | locus YOR231W, strain MKK1, active compounds read low 0.964 | locus YOR265W, strain rbl2, active compounds read low 1 | locus YOR270C, strain vph1, active compounds read low 0.955 | locus YOR290C, strain snf2, active compounds read low 0.995 | locus YPL051W, strain arl3, active compounds read low 0.98 | locus YPL078C, strain atp4, active compounds read low 1 | locus YPL106C, strain sse1, active compounds read low 1 | locus YPL240C, strain hsp82, active compounds read low 1.01 | locus YPL256C, strain CLN2, active compounds read low 0.985
